Results taken from PubChem BioAssay AID1006 (Sanford-Burnham Center for Chemical Genomics, 2008).
The campaign covered roughly 200,000 compounds. About 3,000 (1.5%) were called active. The sample as a whole holds a higher share of actives than the screen did. Values without a mark were called inactive.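 How the source made its calls: active means inhibition above about 50% when tested at 10 µM (limit read from the data); inactive means the rest.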

molecular target: Luciferin 4-monooxygenase (Photinus pyralis) (UniProt P08659); assay: inhibition of purified FLuc reporter enzyme – biochemical, luminescence, ATPLite, artefact control for luciferase-based inhibitor screens, primary screen (AID 1006); settings: ATPLite firefly luciferase biochemical luminescence, 10 min; at 10 µM; stronger effect = higher value
Sequence (P08659 whole entry, looked up): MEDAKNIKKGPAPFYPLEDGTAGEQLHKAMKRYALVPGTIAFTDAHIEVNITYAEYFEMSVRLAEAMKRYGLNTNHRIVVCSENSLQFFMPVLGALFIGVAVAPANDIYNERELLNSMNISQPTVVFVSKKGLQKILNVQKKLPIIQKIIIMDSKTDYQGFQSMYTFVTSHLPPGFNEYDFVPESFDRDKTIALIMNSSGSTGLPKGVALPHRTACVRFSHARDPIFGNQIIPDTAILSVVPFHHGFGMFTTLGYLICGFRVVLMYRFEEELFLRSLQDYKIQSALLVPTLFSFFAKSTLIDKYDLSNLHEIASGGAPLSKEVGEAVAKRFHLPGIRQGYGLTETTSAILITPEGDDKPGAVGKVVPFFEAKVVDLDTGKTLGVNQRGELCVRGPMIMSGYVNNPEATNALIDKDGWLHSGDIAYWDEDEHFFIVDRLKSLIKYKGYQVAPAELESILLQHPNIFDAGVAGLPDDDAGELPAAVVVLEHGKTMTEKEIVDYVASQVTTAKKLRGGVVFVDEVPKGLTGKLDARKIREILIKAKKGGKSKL

In order of falling inhibition:
1. CC(=O)Nc1ccc(/C=N/NC(=O)c2cccs2)cc1  42.4%
2. O=C(/C=C\c1cn(-c2ccccc2)nc1-c1cccs1)N1CCOCC1  35.3%
3. Cc1[nH]n(-c2ccccc2)c(=O)c1/C=N/NC(=O)c1ccoc1C  20.6%
4. O=C(O)/C=C/c1cn(-c2ccccc2)nc1-c1cccs1  18%
5. COCCn1c(C)cc(C2=NNC(=Nc3ccc(F)cc3)SC2)c1C  17.9%
6. O=C(O)c1ccc(/C=N/NC(=O)c2ccc(Br)cc2)cc1  15.3%
7. O=C(NCCOc1ccccc1)c1ccccc1  14.7%
8. CSc1nc2ccc(NC(=O)c3c(F)cccc3F)cc2s1  12.4%
9. CCC(=O)NC(=Nc1nc2ccccc2s1)NC(=O)CC  11.6%
10. COc1ccc(/C=N/Nc2nc3ccccc3o2)cc1OC  11.5%
11. Cc1nn(C)cc1/C=N/NC(=O)c1sc2ccccc2c1Cl  11.2%
12. COc1ccc(-c2nc(SCC(=O)N3CCOCC3)n[nH]2)cc1  9.9%
13. CCOc1ccc(/C=N/Nc2nncc(-c3ccccc3)n2)cc1OC  9.9%
14. Cc1onc(C(=O)NCc2ccc(F)cc2)c1[N+](=O)[O-]  8%
15. O=C(N/N=C/c1c(Cl)[nH]c2ccccc12)c1sc2ccccc2c1Cl  5%
16. O=C(CSc1ccc2nnc(-c3ccccc3)n2n1)N1CCCc2ccccc21  4.5%
17. O=C(COC(=O)C1CCCCC1)Nc1ccc([N+](=O)[O-])cc1  2.8%
18. NC(=O)Nc1ccccc1C(=O)NCCc1ccccc1  2%
19. N/C(=N\OC(=O)c1cc(-c2ccccc2)nc2ccccc12)c1ccncc1  1.6%
20. OCCNCCOc1ccc(Cl)c(Cl)c1  0.7%
21. O=C(O)CCCCOn1ccnc1  0.6%
22. Cc1cccc(-n2c(C)cc(/C=N/NC(N)=S)c2C)c1  0.5%
23. Cc1cccc(C)c1NC(=O)C1(C)c2cccc[n+]2CC(=O)N1Cc1cccs1 (centres undefined)  0.5%
24. Cc1ccc(-c2noc(CCC(N)=O)n2)cc1  0.2%
25. CC(C)C1Nc2c(C(=O)O)cccc2C(Nc2ccccc2C(=O)O)C1(C)C (centres undefined)  0.1%
26. CN(C(=O)c1ccno1)c1nnc(-c2cccnc2)s1  0.1%
27. CN(C)c1ccc(C(CNC(=O)c2ccc(F)cc2)c2c[nH]c3ccccc23)cc1 (centres undefined)  -0.6%
28. COc1cc(C(=O)Nc2nccs2)cc(OC)c1OC  -0.7%
29. COc1ccc(C(=O)NCc2cn3ccccc3n2)cc1  -1.1%
30. O=C(NCCc1ccccc1)c1ccc(OCCOc2ccccc2)cc1  -1.1%
31. Cn1c(=NC(=O)CSCC(=O)N2CCOCC2)sc2ccccc21  -1.3%
32. CCOc1ccc(C(=O)Nc2nccs2)cc1[N+](=O)[O-]  -1.5%
33. Cc1cccc2cc3c(N)c(C(=O)N4CCCc5ccccc54)sc3nc12  -1.8%
34. Cc1ccc(-c2nc(-c3cccnc3)sc2CC(=O)Nc2ccc(C)c(Cl)c2)cc1  -1.9%
35. NC1=NN(c2cccc(C(=O)O)c2)C(=O)C1  -2.1%
36. CN(C(=O)COc1ccccc1)c1nnc(-c2ccncc2)s1  -2.1%
37. O=C(NCC(O)c1ccc([N+](=O)[O-])cc1)C1CCCCC1 (centres undefined)  -2.2%
38. COc1ccc(OC)c(S(=O)(=O)Nc2cccc(-c3ccc4nncn4n3)c2)c1  -2.6%
39. CC/C(O)=C1\C(=O)CC(C)(C)CC1=NCCc1nc2ccccc2[nH]1  -2.7%
40. C=CCN(c1ccc(C(=O)Nc2cc(C)cc(C)c2)cc1)S(C)(=O)=O  -2.7%
41. Cc1cc(C2=NNC(=Nc3ccc(S(=O)(=O)N4CCOCC4)cc3)SC2)c(C)n1CC1CCCO1 (centres undefined)  -3%
42. O=C(CSc1nc(O)c(Cc2ccccc2)c(=O)[nH]1)Nc1nc2c(s1)CCCC2  -3%
43. CC(=O)Nc1ccc(S(=O)(=O)NCC(=O)OCc2cc(=O)oc3ccc4ccccc4c23)cc1  -3.3%
44. Cc1ccc(N2CCN(C3=NC(=O)/C(=C\c4cccs4)S3)CC2)cc1  -3.4%
45. COc1ccc(-c2ccnc(SCC(=O)N3CCOCC3)n2)cc1  -3.4%
46. CC(C)CC(=O)NC(=S)NCc1ccccc1  -3.5%
47. Cc1nnc(SC(C(=O)Nc2cc(Cl)cc(Cl)c2)c2ccccc2)[nH]c1=O (centres undefined)  -3.6%
48. Nc1nnc(SCC(=O)OCc2ccc(Cl)c(Cl)c2)s1  -3.7%
49. CCOc1ccc(-c2n[nH]c(C)c2-c2ccccn2)c(O)c1  -3.7%
50. Cc1c(C(=O)Nc2ccccc2)sc2nc3n(c(=O)c12)CCCCC3  -3.9%
51. Cc1nnc(N/N=C/C2CC=CCC2)[nH]c1=O (centres undefined)  -4%
52. Cc1ccc2nc(COc3ccc(N(C)S(=O)(=O)c4ccccc4)cc3)cc(=O)n2c1  -4.2%
53. CC(=O)N1CCN(CC(=O)Nc2ccc(SC(F)F)cc2)CC1  -4.2%
54. CCOC(=O)c1sc(NC(=O)CSc2n[nH]c(CC)n2)nc1C  -4.3%
55. O=C1N=C(N2CCCC2)S/C1=C\c1cccc(Br)c1  -4.4%
56. CN1CCN(C(=O)CCc2nc(-c3ccc(Cl)cc3)no2)CC1  -4.7%
57. Cn1c(=NC(=O)CSCC(=O)N2CCCCC2)sc2ccccc21  -5%
58. CC(=O)c1cc(-c2ccccc2)n(CCC(=O)NC2CCCCCC2)c1C  -5.1%
59. Cc1cccc2c(=O)n3c(nc12)CCCCC3  -5.2%
60. Cc1ccc2c(c1)C(c1ccccc1)N(C(=O)c1ccc(S(=O)(=O)N3CCOCC3)cc1)CC(=O)N2 (centres undefined)  -5.3%
61. Cc1ccnc2nc(C(=O)OCC(=O)N(CC(C)C)CC(C)C)nn12  -5.4%
62. CC(C)c1cc(NCc2ccccn2)n2c(nc3ccccc32)c1C#N  -5.4%
63. COc1cc(OC)c(C2=NOC(C(=O)Nc3c(C)n(C)n(-c4ccccc4)c3=O)C2)cc1Cl (centres undefined)  -5.5%
64. CC(C)=C1SC(N2CCN(c3cccc(C)c3)CC2)=NC1=O  -5.6%
65. Cc1cc(C)c2c(NC(=O)C3CC3)nn(C)c2n1  -5.8%
66. COc1ccc(C2Nc3ccccc3C(=O)N2c2ccc(Cl)cc2)cc1Cn1cc([N+](=O)[O-])cn1 (centres undefined)  -5.8%
67. CCOc1ccc(/C=N/NC(=O)C(C)Sc2ccccn2)cc1OCC (centres undefined)  -6%
68. Cc1cccc(C(=O)c2cccc(C)c2)c1  -6.1%
69. N#C/C(=C(\O)C(F)(F)F)c1nnc2n1CCCCC2  -6.2%
70. Cc1ccc(-c2cc(C(F)(F)F)n3ncc(C(=O)N4CCCCC4c4cccnc4)c3n2)cc1 (centres undefined)  -6.3%
71. CC(C)NC(=S)NN=C1CCCCCCCCCCC1  -6.7%
72. O=C(NCC1CCCO1)C1CCN(C2CCN(C(=O)C3CCCCC3)CC2)CC1 (centres undefined)  -6.8%
73. CCC(C)(C)C1CCC(=NNC(=O)c2ccc(Br)o2)CC1 (centres undefined)  -7.3%
74. O=C(Cc1ccc(F)cc1)N1CCN=C1SCc1cccc([N+](=O)[O-])c1  -8.2%
75. CC(=O)Nc1ccccc1NC(=O)c1cc(C)cc(C)c1  -8.5%
76. Cc1ccc(C2=N/C(=C\c3ccc(OS(=O)(=O)c4ccc(C)cc4)cc3)C(=O)O2)cc1  -8.9%
77. CCOC(=O)C1(Cc2ccccc2C(F)(F)F)CCN(C(=O)c2cc(C)n(C)n2)CC1  -9.5%
78. CCCCN(C)CCNC(=O)CSCc1ccc(C)cc1  -9.7%
79. COc1cccc(/C=N/NC(=O)c2cccc([N+](=O)[O-])c2)c1OS(=O)(=O)c1ccc(C)cc1  -9.9%

`Cc1cccc(-n2c(C)cc(/C=N\NC(=O)c3cccs3)c2C)c1` was tested, and the inhibition was 50.3% (active).
With `Oc1ccc(N=Cc2sc3ccccc3c2Cl)cc1` the inhibition was 65.5% (active).
For `O=Cc1ccc(OCc2cn3ccccc3n2)cc1`, the inhibition was 50.3% (active).
In the case of `Cc1cccc(C2=N/C(=C/c3cccs3)C(=O)O2)c1`, the inhibition is reported as 88.5% (active).
`CC(=O)Oc1ccc(C(=O)Nc2nccs2)cc1` was tested, and the inhibition was 54.1% (active).
With `CC(C)CC(=O)N/C(N)=N/c1nc2ccccc2s1` the inhibition was 63.5% (active).
In the case of `CCN1C(=O)/C(=C2\SC(N3CCCCC3)=NC2=O)c2ccccc21`, the inhibition is reported as 50.9% (active).
With `C=CCn1c(C)cc(C2=NNC(=NCC)SC2)c1C` the inhibition was 96.5% (active).
`Cc1ccc(-n2[nH]c(C)c(/C=N/NC(=O)c3cccc([N+](=O)[O-])c3)c2=O)cc1C` was tested, and the inhibition was 94.9% (active).
With `CCOc1ccc(-c2ccc(SCC(=O)N3CCOCC3)nn2)cc1` the inhibition was 84.4% (active).
For `Cc1cccc(/C(N)=N/OC(=O)c2ccccc2Cl)c1`, the inhibition was 89.7% (active).
In the case of `O=C(O)c1ccc(N/N=C/c2cn(-c3ccccc3)nc2-c2cccs2)cc1`, the inhibition is reported as 92.2% (active).
With `CN(C(=O)c1ccccn1)c1nnc(-c2ccccn2)s1` the inhibition was 55.5% (active).
With `Cn1c(=NC(=O)c2cnccn2)sc2ccccc21` the inhibition was 75.5% (active).
With `CCNC(=O)CCc1nc(-c2ccc(C(C)(C)C)cc2)no1` the inhibition was 52.3% (active).
For `COc1cc(/C=N/Nc2nn3cnnc3c3ccccc23)cc(OC)c1OC`, the inhibition was 84.1% (active).
For `CSCc1ccc(C(=O)Nc2cc(C)cc(C)c2)cc1`, the inhibition was 77.9% (active).
With `CCOC(=O)c1sc(NC(=O)CSc2nc(O)c(Cc3ccccc3)c(=O)[nH]2)nc1C` the inhibition was 72.8% (active).
In the case of `CCCOc1ccc(C(=O)NCCc2ccccc2)cc1`, the inhibition is reported as 70.6% (active).
In the case of `O=c1c2c(nc3n1CCCCC3)sc1c(O)cccc12`, the inhibition is reported as 60.4% (active).
